Results on 109 molecules are retold here after PubChem BioAssay AID1981 (Southern Research Specialized Biocontainment Screening …, 2009).

Out of some 2,200 compounds screened, about 480 (22%) were called active. The rule behind the calls is not given here. The list is a sample of the results. Results with a measured potency or affinity are listed apart.

The test is described as follows: S. Typhimurium GFP fluorescence modified counterscreen for PhoP regulon inhibitor project dose response (AID 1981). Conditions: 4 h; series mostly up to 150 µM.
Consider `O=C(Nc1nc2ccc(SC(F)F)cc2s1)c1ccc2c(c1)S(=O)(=O)c1ccccc1C2=O`, for which the molecule was called inactive.
Under `Oc1ccc(Nc2nc(-c3cccs3)cs2)cc1` stands “inactive”; under `COC(=O)c1cc(C)nc2c1C(=O)C(=O)C=C2N1CCOCC1`, “inactive”; under `Nc1ccc(Nc2ccccc2)c(Cl)c1`, “inactive”.
For `Nc1ccc(Nc2ccccc2N)cc1`, the outcome was inactive.
As for `O=C(OCC(=O)c1ccc(S(=O)(=O)N2CCCC2)cc1)C1=COCCO1`, the entry is “inactive”; as for `O=C(NC(NC(=S)Nc1ccc(Cl)c(Cl)c1)C(Cl)(Cl)Cl)c1ccco1` (centres undefined), “inactive”; as for `O=C(NCc1ccco1)c1ccc(Br)s1`, “inactive”.
Take `CCCCN(C)C(=O)c1cn(C)c2ccc(S(=O)(=O)N(C)C)cc2c1=O`: the call was inactive.
As for `CCOC(=O)c1cnc(SCC(=O)Nc2ccc(N3CCOCC3)c(Cl)c2)nc1N`, the entry is “inactive”; as for `Cc1nc(NCc2ccc3c(c2)OCO3)c2oc3ccccc3c2n1`, “inactive”.
For the molecule `COc1ccc(/C=C/C(=O)NCCc2nc3ccccc3[nH]2)cc1`, the outcome was inactive.
As for `CCCCn1c(/N=C/c2c[nH]c3ccccc23)nc2ccccc21`, the entry is “inactive”.
Under `O=C1CCc2cc(S(=O)(=O)N3CCN(c4cccc(Cl)c4)CC3)ccc2N1` stands “inactive”.
In the case of `C=CCN(C(=O)c1cccc(S(=O)(=O)N2CCN(C)CC2)c1)c1nc(-c2ccccc2)cs1`, the molecule was called inactive.
Under `O=C(CCC(=O)c1cccs1)OCC(=O)N1CCN(S(=O)(=O)c2ccccc2)CC1` stands “inactive”.
Turning to `O=C1c2ccccc2C(=O)N1CCCc1nc2ccccc2c(=O)n1Cc1ccco1`, the outcome was inactive.
Under `O=C(NCCc1cn2ccccc2n1)c1ccccc1F` stands “inactive”.
As for `O=C(c1ccco1)[C@@H]1[C@@H]2C(=O)N(c3ccc(F)cc3)C(=O)[C@@H]2[C@H]2C=Cc3ccccc3N21`, the entry is “inactive”.
As to `Clc1ccc(-c2csc3ncnc(N4CCc5ccccc5C4)c23)cc1`, the outcome was inactive.
As for `CCCCN(C(=O)NC(=O)Nc1nc2ccc(OC)cc2s1)S(C)(=O)=O`, the entry is “inactive”; as for `c1csc(C2Nc3ccccc3-c3nc4ccccc4n32)c1` (centres undefined), “inactive”; as for `c1ccc(CSc2snnc2-c2ccccc2)cc1`, “inactive”.
As to `O=C(Cc1c[nH]c2ccccc12)N/N=C/c1ccc(F)cc1`, the outcome was inactive.
As for `O=c1[nH]c(NNC(=S)NCc2ccccc2)nc2c1C1(CCCCC1)Cc1ccccc1-2`, the entry is “inactive”.
Under `CN(C(=O)c1cccc(C#N)c1)c1nnc(-c2cnccn2)s1` stands “inactive”; under `COc1ccc(-c2ccccc2)cc1NCc1ccccc1C`, “inactive”; under `CC(=O)Nc1cccc(-c2csc(Nc3cccc(C)n3)n2)c1`, “inactive”.
On to `CCOC(=O)C1=C(C)NC(=O)NC1c1ccsc1` (centres undefined), for which the molecule was called inactive.
As for `CCOC(=O)C(NC(=O)c1cccc(Cl)c1)(OCc1ccccc1)C(F)(F)F` (centres undefined), the entry is “inactive”; as for `Cc1ccc(C(=O)N2CC3(C(C)C)CN(C(=O)c4ccc(C)cc4)CC(C(C)C)(C2)C3=O)cc1`, “inactive”.
As for `O=C(N/N=C/c1ccco1)c1cccc(S(=O)(=O)Nc2ccccc2Cl)c1`, the entry is “inactive”; as for `CCn1c2ccccc2c2cc(/C=N/NC(=O)c3ccccc3)ccc21`, “inactive”; as for `CCN(CC)S(=O)(=O)c1cccc(C(=O)NC(Cc2c[nH]c3ccccc23)c2nnc3n2CCC3)c1` (centres undefined), “inactive”.
`Cc1ccc(-n2c(C)cc(/C=N/NC(N)=S)c2C)cc1`: the call was inactive.
Turning to `O=C(/C=C\c1ccco1)Nc1nc(-c2ccccc2)cs1`, the call was inactive.
Under `COc1cccc(OC)c1C(=O)NC(=S)Nc1cc(-c2nc3ccccc3[nH]2)ccc1Cl` stands “inactive”.
Under `Cc1[nH]c2ccccc2c1/C=N/Nc1ccc(F)cc1F` stands “inactive”; under `N#Cc1nc(-c2cccs2)oc1NCCCN1CCOCC1`, “inactive”; under `c1ccc(Nc2cc(Nc3ccccc3)[nH]n2)cc1`, “inactive”.
Under `Oc1c(Br)cc(Br)cc1C=NCc1ccccc1` stands “inactive”.
As to `Cc1ccc(-n2sc3ccccc3c2=O)cc1S(=O)(=O)N1CCCCC1`, the molecule was classed as inactive.
As for `Cc1ccc(C)c(-c2nc3ccc(N)cc3[nH]2)c1`, the entry is “inactive”; as for `c1ccc(CCNc2nc3ccccc3s2)cc1`, “inactive”; as for `CC(=O)Nc1ccc(C(=O)N2CCN(C(=O)c3ccco3)CC2)cc1`, “inactive”.
As for `Cc1cccnc1N(C(=O)Nc1ccccc1)C1=NCC(C)(C)S1`, the entry is “inactive”; as for `CN1C(=O)/C(=C/c2cccn2-c2ccc3ccccc3c2)C(=O)NC1=S`, “inactive”; as for `CCOc1cc(/C=C2/NC(=O)N(CC(=O)Nc3cccc(C)c3)C2=O)ccc1OC`, “inactive”.
As for `COc1ccc(C(C)C)cc1S(=O)(=O)Nc1ccc(Cl)cn1`, the entry is “inactive”; as for `Cc1ccc2[nH]c3c(=O)n(CCc4cnc[nH]4)cnc3c2c1`, “inactive”; as for `c1ccc(-n2cnc3cc(NCc4ccncc4)ccc32)cc1`, “inactive”.
For the molecule `Cc1[nH]c2ccccc2c1C1=CCNCC1`, the outcome was inactive.
`CCOC(=O)C1CCCN(C(=O)c2sc3nc(C)nc(N4CCOCC4)c3c2C)C1` (centres undefined): the molecule was classed as inactive.
Under `Cc1cc(C(=O)COC(=O)CNC(=O)c2ccco2)c(C)n1Cc1ccco1` stands “inactive”.
As for `CN(C)c1ccc(/C=N/c2cc(-c3ccccc3)nn2-c2ccccc2)cc1`, the entry is “inactive”; as for `Cc1ccc(N2C(=O)CC(n3ccnc3)C2=O)cc1C` (centres undefined), “inactive”; as for `Cc1cc(NC(=O)c2cnn3cccnc23)no1`, “inactive”.
As for `COc1ccc(-c2cc(C(=O)Nc3cc(C)n(Cc4ccc(Cl)cc4)n3)no2)cc1OC`, the entry is “inactive”; as for `O=C(NCCSCc1ccccc1)c1ccc(F)cc1`, “inactive”.
`COC(=O)CN1C(c2ccc(OC)cc2)=Nc2ccc(Cl)cc2C1c1ccccc1` (centres undefined): the outcome was inactive.
As for `Cc1ccc(-c2cc(C(=O)Nc3nccs3)c3ccccc3n2)o1`, the entry is “inactive”; as for `Nc1nc(N2CCN(C/C=C/c3ccccc3)CC2)nc2ccccc12`, “inactive”; as for `O=C(O)CCC(=O)NCC1OCCc2ccccc21` (centres undefined), “inactive”.
As for `Cc1nc2ccccn2c1C(=O)N/N=C/c1ccccc1[N+](=O)[O-]`, the entry is “inactive”.
Take `COC(=O)c1cn(C(=O)c2cccs2)c2ccccc12`: the outcome was inactive.
Under `Cc1cc(/C=N\NC(=O)c2cccs2)c(C)n1-c1ccc2ncccc2c1` stands “inactive”; under `COc1c(/C=N/Nc2nc(N3CCCCC3)nc(N3CCCCC3)n2)cccc1[N+](=O)[O-]`, “inactive”; under `CCOC(=O)C(NC(=O)CC)(Nc1ccc(C(O)(C(=O)OCC)C(F)(F)F)cc1C)C(F)(F)F` (centres undefined), “inactive”.
As for `CN(C(=O)c1ccc2c(c1)OCO2)C1(C(=O)NC2CCCCC2)CCCCC1`, the entry is “inactive”.
As for `O=C(CSc1nnc(Cc2ccccc2)o1)NCCc1ccccc1`, the entry is “inactive”; as for `Cc1ccc(CNc2oc(-c3cccs3)nc2C#N)cc1`, “inactive”.
Turning to `COc1cccc2[nH]c3c(N4CCC(C)CC4)ncnc3c12`, the molecule was classed as inactive.
As for `NCCCC[C@H]1CN=C(N)N1CCC12CC3CC(CC(C3)C1)C2`, the entry is “inactive”; as for `COCC(=O)N=Nc1c(O)[nH]c2ccccc12`, “inactive”.
Under `C(=N\N1CCN(C2c3ccccc3-c3ccccc32)CC1)/c1cccs1` stands “inactive”; under `Cc1ccc(C(=O)Oc2ccc(C(=O)COC(=O)c3cnccn3)cc2)cc1`, “inactive”.
As for `O=[N+]([O-])c1ccc(CNC2CCCc3ccccc32)cc1` (centres undefined), the entry is “inactive”; as for `COc1cc(C2Nc3cccc4cccc(c34)N2)cc(OC)c1O`, “inactive”.
`CCOC(=O)CCCc1c[nH]c2ccccc12`: the molecule was called inactive.
As for `COc1ccc(-n2c(C)cc(C(=O)Cn3nc(C(=O)O)c4ccccc4c3=O)c2C)cc1`, the entry is “inactive”.
Under `NNc1nc2c(-c3cccc(C(F)(F)F)c3)nnn2c2ccccc12` stands “inactive”.
As for `O=C(Nc1ccc(Br)cc1)c1ccc(F)c(S(=O)(=O)NCc2cccs2)c1`, the entry is “inactive”.
Take `Cc1cc(C)cc(CC(Cc2nc3ccccc3[nH]2)c2nc3ccccc3[nH]2)c1` (centres undefined): the molecule was classed as inactive.
Take `O=C(/C=C/c1ccco1)NC(=S)Nc1ccc(N2CCCC2)cc1`: the result was inactive.
As for `Cc1cc2ncn(C3CC(=O)N(Cc4ccc(N5CCCC5=O)cc4)C3=O)c2cc1C` (centres undefined), the entry is “inactive”.
For the molecule `O=C(NC(=Nc1ccccc1)N1CCOCC1)Nc1ccccc1`, the outcome was inactive.
As for `Cc1ccc(NC(=O)NCC2CCN(Cc3cccc(Cl)c3)CC2)cc1Cl`, the entry is “inactive”.
Under `Cc1ccc(NC(=O)c2cc(S(=O)(=O)N3CCC4(CC3)OCCO4)ccc2F)cc1` stands “inactive”; under `COc1ccc(-c2cc(-c3ccc(OC)c(OC)c3)n[nH]2)c(O)c1`, “inactive”.
As for `COc1ccc(-c2ccc(C#N)c(SCC(=O)NCCc3ccccc3)n2)cc1OC`, the entry is “inactive”.
Consider `Cc1cc(C)n2c(SCC(=O)NCc3ccco3)nnc2n1`, for which the molecule was called inactive.
As for `COc1ccc(C2COC(=O)C2=N)c(NC(=O)c2ccc(Cl)cc2)c1` (centres undefined), the entry is “inactive”; as for `Cc1ccc(C(=O)C2COC(=O)C2)cc1` (centres undefined), “inactive”.
Under `COc1ccc(OC)c(C(C(=O)NCc2ccco2)N(C(=O)Cn2nnc3ccccc32)C(C)C)c1` (centres undefined) stands “inactive”; under `O=C(NCc1cccnc1)c1ccc(Cl)cc1[N+](=O)[O-]`, “inactive”.
Under `Cc1ccc(NC(=O)COc2ncnc3c(Cl)cc(Cl)cc23)cc1[N+](=O)[O-]` stands “inactive”.
In the case of `Cc1ccc(C)c(NC(=S)NCCSc2ccc(Cl)cc2)c1`, the call was inactive.
Under `O=C1c2cccc(OCC(=O)N3N=C(c4cccs4)CC3c3ccc(F)cc3)c2CCN1Cc1cccnc1` (centres undefined) stands “inactive”; under `Cc1ccc(NS(=O)(=O)c2ccc(N3C(=O)CCC3=O)cc2)cc1`, “inactive”; under `CCOc1ccc(NC(=O)Nc2cccs2)cc1`, “inactive”.
As for `CC(C)CCNC(=O)C12CN(Cc3ccccc3)CC1C(c1cccc([N+](=O)[O-])c1)=NO2` (centres undefined), the entry is “inactive”; as for `O=C(Nc1cc(C(F)(F)F)ccc1Cl)C(NCc1ccccc1)c1ccccc1` (centres undefined), “inactive”.
As for `Cc1oc(CC(C)C)c(CN)c1C(=O)O`, the entry is “inactive”; as for `CCOC(=O)C1=C(C)NC(=O)NC1c1c(OCC(=O)N2CCCCC2)ccc2ccccc12` (centres undefined), “inactive”.
On to `COc1ccc(C2=NOC(C(=O)Nc3ccc(C)cc3)C2)cc1OC` (centres undefined), for which the result was inactive.
As for `Cc1cc([N+](=O)[O-])cc2ncccc12`, the entry is “inactive”.
As for `C=CCn1c(SCCOc2ccc(OC)cc2)nnc1C(C)NC(=O)c1ccc(OC)cc1` (centres undefined), the entry is “inactive”; as for `COc1ccc(-n2c(CNc3ccc(C)cc3)nnc2SCc2ccccc2)cc1`, “inactive”; as for `Cc1ccc2nc(SCC(=O)c3c(C)[nH]c4ccccc34)[nH]c2c1`, “inactive”.
